Measured values taken from PubChem BioAssay AID687041 (Broad Institute, 2013).
Potency and affinity values are given separately. Active and inactive are the calls of the source.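 The calls were made as follows: active = compounds lowering miR-122 whose fitted half-maximal concentration is at most twice the top tested dose; inconclusive = flat fit with moderate reduction, or poor fit quality; inactive = the rest.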

test: miR-122 quantity in Huh7 after inhibitor exposure – cell-based, RT-qPCR, dry powder, orthogonal assay for miR-122 inhibitor project, dose response (AID 687041); conditions: Huh7 miR-122 level, 48 h; series mostly up to 35 µM; relative miR-122 level (fraction of control): at the top concentration

Relative miR-122 level (fraction of control), inactive:
CCCCNS(=O)(=O)c1ccc2nc(-c3cccnc3)cc(C(=O)NC(C)CC)c2c1 (stereo not given) 0.978
O=C(Nc1ccc2ccccc2c1)c1ccc(Cl)cc1Cl 2.03
Cc1ccc(C(=O)C2Oc3ccccc3C3CC(c4ccc(C)cc4)=NN23)cc1 (stereo not given) 0.992
COc1ccc(S(=O)(=O)Nc2ccc(OC(F)F)cc2)c2cccnc12 1.16
COc1ccc(C(C)(C)C)cc1S(=O)(=O)NCC1CCCO1 (stereo not given) 0.947
Cc1cc(S(=O)(=O)NC2CCCCC2)c(C)s1 1.16
Cc1cccc(NS(=O)(=O)c2cc3c(cc2C)NC(=O)CO3)c1 0.95
CCOc1cc(C)c(S(=O)(=O)NC2CCCCC2)cc1C 0.676
COc1ccc(S(=O)(=O)NCCN2CCOCC2)c2ccccc12 0.954
Cc1cc(C)c(S(=O)(=O)NC2CC3CCC2C3)c(C)c1 (stereo not given) 0.851
Cc1ccc(NS(=O)(=O)c2cc(C(=O)NCc3ccccn3)ccc2Cl)cc1C 0.985
O=S(=O)(Nc1cccc2[nH]ncc12)c1ccc(F)c2ncccc12 0.846
Cc1cc(Cl)c(Cl)cc1S(=O)(=O)NCCCn1ccnc1 0.911
Cc1ccc(C)c(S(=O)(=O)Nc2ccc(-n3cnnn3)cc2)c1 0.901
CCOc1ccc(C)cc1S(=O)(=O)NC1CCCCC1 0.698
COc1ccc(C)cc1NS(=O)(=O)c1ccc2c(c1)N(C)CCO2 0.687
O=C(Nc1ccc(N2CCOCC2)c(S(=O)(=O)Nc2cc(Cl)ccc2Cl)c1)c1cccnc1 1.07
Cc1cc(C(C)(C)C)cc(S(=O)(=O)NCCO)c1C 1.22
Cc1cc(C)c(S(=O)(=O)NC(C)C)c(C)c1-n1cnnn1 1.17
COc1cccc(N2CCN(C(=O)c3oc4ccccc4c3NC(=O)CCc3cc(OC)no3)CC2)c1 0.682
O=S(=O)(c1ccc2c(c1)CCCN2)N1CCC[C@@H]2CCCC[C@H]21 0.549
CN1C(=O)c2cccc3c(S(=O)(=O)NCCc4ccccc4)ccc1c23 0.827
CCOc1ccccc1N1CCN(C(=O)c2cccc(-c3ccc(O)cc3)c2)CC1 0.555
COC(=O)c1cc(S(=O)(=O)Nc2cc(OC)cc(OC)c2)cn1C 0.972
Cc1ccc(C(C)C)cc1S(=O)(=O)Nc1cccnc1 1.21
COc1cc(C)c(C(C)C)cc1S(=O)(=O)n1cnc(C)c1 0.792
Cc1cc(C)c(C)c(S(=O)(=O)NC2CCCCC2)c1C 0.685
Cc1ccc(C)c(S(=O)(=O)Nc2ccc3cn[nH]c3c2)c1 0.908
Nc1c(S(=O)(=O)c2cccs2)c2nc3ccccc3nc2n1Cc1ccccc1 0.7
CCN(CC)C(=O)CN(c1cc2c(cc1OC)oc1ccccc12)S(=O)(=O)c1ccccc1 0.384
